Rows were chosen to be rich in hits. Some 3.1% of all compounds tested hit in one or more screens of this group.
CSC inhib: cancer stem cell inhibition; cancer stem cell-like cells viability, luminescence; inhibition, % at 7.5 µM; 300,000 tested, 1.1% active; in the data active = inhibition above about 75%; tested in HMLE shEcad cells
PP1 inh: PP1-alpha (human) inhibition in PP5 counter-screen; purified PP1alpha, OMFP fluorescence; 320,000 tested, 0.9% active; AID 2235; inhibition, % at 6.7 µM; P62136;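 active = inhibition above the mean inhibition of all tested compounds plus 3 SD, computed separately for each screening campaign, cut at about 15% in these data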
PP5 inh: inhibitors of human protein phosphatase 5 (PP5); 320,000 tested, 0.18% active; purified PP5c, OMFP substrate fluorescence; AID 1987; P53041; inhibition, % at 6.7 µM;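 active = inhibition above the campaign's mean inhibition across all tested compounds plus 3 SD, cut at about 9.5% in these data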;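 also: 0% = DMSO only and 100% = 100 µM cantharidin control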
Target sequence (P53041 whole entry, looked up): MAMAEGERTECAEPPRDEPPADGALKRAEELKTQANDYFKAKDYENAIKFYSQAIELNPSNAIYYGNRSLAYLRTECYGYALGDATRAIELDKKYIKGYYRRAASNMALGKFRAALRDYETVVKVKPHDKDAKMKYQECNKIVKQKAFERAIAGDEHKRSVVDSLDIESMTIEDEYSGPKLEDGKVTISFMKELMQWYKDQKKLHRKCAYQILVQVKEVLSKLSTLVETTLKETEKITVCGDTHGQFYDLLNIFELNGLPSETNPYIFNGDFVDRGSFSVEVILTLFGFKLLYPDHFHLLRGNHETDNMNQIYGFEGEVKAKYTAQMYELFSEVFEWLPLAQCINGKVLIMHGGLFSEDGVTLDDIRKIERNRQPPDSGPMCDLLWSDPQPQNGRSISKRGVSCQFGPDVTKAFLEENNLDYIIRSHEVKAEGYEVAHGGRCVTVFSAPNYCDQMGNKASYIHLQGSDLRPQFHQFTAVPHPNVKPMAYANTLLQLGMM
Beta apoptosis: beta cell apoptosis inhibition; protection from apoptosis, % (concentration not given with the values); INS-1E cytokine-induced death, ATP luminescence, 48 h; percent of positive-control rescue, neutral wells zero; 300,000 tested, 0.8% active;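 active = Every replicate reaches about 75%, or at least half do and their mean reaches it too, limit read from the data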;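 also: 0% = cytokine-treated negative control wells and 100% = positive control rescue; higher means more ATP so stronger rescue from cytokine killing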
SKKanGAS inh: inhibitors of SKKanGAS S. pyogenes growth in kanamycin (SK-promoter or general growth effect); inhibition, % at 7.5 µM; BacTiter-Glo, 6 h; AID 1662; 300,000 tested, 1.3% active;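 active = mean replicate score, as percent of positive control median, at least 50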;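 also: strain carries kanamycin resistance gene driven by streptokinase promoter and grows in 40 µg/ml kanamycin; loss of luminescence reflects streptokinase promoter inhibition or plain growth inhibition; 0% = median of DMSO wells and 100% = positive control at its reference dose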
PP5 conf: confirmation of human PP5 phosphatase inhibitors; 460 tested, 22% active; shares compounds with PP5 inh; Purified PP5, fluorogenic phosphatase substrate, fluorescence; inhibition, % at 6.7 µM; in the data active = inhibition above about 9.5%
PP1 counter 3x: PP1 phosphatase inhibition, counter-screen for PP5 inhibitors; PP1 enzyme, fluorescent phosphatase substrate; AID 2355; 460 tested, 4% active; shares compounds with PP5 inh; inhibition, % at 6.7 µM; in the data active = inhibition above about 16%
Starred values were filed as active, the others as inactive; x = no result given.

SMILES	CSC inhib	PP1 inh	PP5 inh	Beta apoptosis	SKKanGAS inh	PP5 conf	PP1 counter 3x
COc1cc(CC(=O)NCc2ccc3c(c2)OCO3)cc(OC)c1OC	-21	-3	1	3	-5	x	x
CCOC(=O)c1sc(=NC(=O)c2c(F)cccc2F)n(C)c1C	4	-1	1	-6	-6	x	x
CCCCN(CC)c1nc(N)c2c(N)nc(OCC)cc2c1C#N	22	5	12*	-2	24	25*	2
Cc1ccc(S(=O)(=O)N2CCOCC2)cc1NC(=O)COC(=O)CSc1ccc(Br)cc1C	-12	1	11*	-10	-12	1	6
COc1cccc(/C=N/NC(=O)C[n+]2ccccc2)c1O	-9	3	8	-3	-4	x	x
O=C(CN1C(=O)NC(c2ccccc2)(c2ccccc2)C1=O)NCc1cccs1	x	0	3	x	x	x	x
C#CCOCCOCCOCCNc1nc(N2CCN(C(=O)[C@H](CCCCN)n3cc([C@@H](N)CO)nn3)CC2)nc(N2CCN(C(=O)[C@H](Cc3cc4ccccc4[nH]3)n3cc([C@@H](N)Cc4ccc(O)cc4)nn3)CC2)n1	6	7	3	6	-1	x	x
COC1=CC(=O)C[C@@H](C)[C@]12Oc1c(Cl)c(OC)cc(OC)c1C2=O	7	-4	1	-6	-3	x	x
CC(C)Sc1nsc2nc(=O)c(/C=C3\C=Nc4ccccc43)c(N)n12	35	-4	14*	2	74*	0	1
CC(=O)c1ccc(NC2=C(N3CCOCC3)C(=O)c3ccccc3C2=O)cc1	5	4	10*	-2	0	16*	0
C=CCNC(=O)NC(=O)CSc1nnc(C(F)(F)F)n1C	-12	2	-1	-1	5	x	x
CC1(C(=O)Nc2ccc3c(c2)OCCO3)CC1(Cl)Cl (stereo not given)	-5	-3	19*	-10	-4	-5	-4
CCOCc1c(C(=O)OCC(=O)/C(C#N)=C(\C)N)oc2ccccc12	-3	-3	0	4	x	x	x
Cc1ccc(S(=O)(=O)N2CCN(C(=O)CN3CCOCC3)C2C(C)C)cc1 (stereo not given)	-1	-5	12*	3	3	-6	-5
O=C(O)c1ccc(NCCc2ccc(Cl)cc2)c([N+](=O)[O-])c1	6	3	-1	-4	13	x	x
CC(=O)C(C(C)=O)C1(O)C(=O)c2ccccc2C1=O	-16	3	14*	-16	2	38*	3
CCCN(CCC)C(=O)CC(c1ccccc1)c1cc(Br)ccc1O (stereo not given)	62	6	12*	12	x	3	4
COCCCNC(=O)C1CCN(S(=O)(=O)c2ccc3nc4c(c(C(=O)O)c3c2)CCCCC4)CC1	0	-1	1	-1	-4	x	x
O=C(O)COc1ccc(NC(=O)c2ccc3c(c2)C(=O)N(Cc2ccccc2)C3=O)cc1	3	1	-1	-4	-6	x	x
O=C(Nc1ccccc1)c1cccc(N2C(=O)C3C4CC(C(Br)C4Br)C3C2=O)c1 (stereo not given)	-6	1	7	x	7	x	x
O=C(CS(=O)c1ccc(C(F)(F)F)cc1[N+](=O)[O-])Oc1ccccc1 (stereo not given)	77*	-1	-1	-26	16	x	x
COc1cccc(C(C[N+](=O)[O-])c2c(C)[nH]n(-c3ccccc3)c2=O)c1 (stereo not given)	-12	2	12*	6	7	-1	-2
CC(=O)Nc1ccc(S(=O)(=O)N2CCN(c3nc(NC4CCCC4)c4ccccc4n3)CC2)cc1	-3	11	12*	10	1	2	0
N=c1c2c(-c3ccccc3)c(-c3ccccc3)oc2ncn1CCN1CCOCC1	16	7	11*	x	16	-1	0
Cc1cc(C)c2nc(C)cc(Nc3ccc(C(=O)N4CCOCC4)cc3)c2c1	12	1	11*	17	8	-4	-4
SMILES	CSC inhib	PP1 inh	PP5 inh	Beta apoptosis	SKKanGAS inh	PP5 conf	PP1 counter 3x
c1ccc(N/N=C(\Cc2ncc[nH]2)c2ccccc2)cc1	2	-5	1	-7	0	x	x
COCc1cc(=O)n2[nH]c(-c3ccsc3-n3c(C)ccc3C)cc2n1	-7	4	1	x	3	x	x
CCOC(=O)C1CCCN(C(=O)Cn2ncc3c([nH]c4ccc(C)cc43)c2=O)C1 (stereo not given)	14	-1	-1	1	-10	x	x
Cn1cc(CNCCCn2ncc3ccccc32)c(-c2ccccc2F)n1	15	-10	16*	-3	-4	-4	-7
CN(C)S(=O)(=O)c1ccc(NC(=O)c2cc3ccccc3o2)cc1	1	4	10*	3	-1	-4	-2
O=C1/C(=C\c2cccc([N+](=O)[O-])c2O)SC(=S)N1Cc1ccccc1	35	2	-4	7	20	x	x
NS(=O)(=O)c1ccc(NC2=CC(=O)C(=O)c3ccccc32)cc1	61	1	11*	64	14	37*	7
N#Cc1c(N2CCCC2)nc(N)c2c(N)nc(N3CCCC3)cc12	x	6	16*	80*	5	25*	18*
O=C(NNC(=S)NC(=O)c1cccc([N+](=O)[O-])c1)c1ccc(O)cc1	4	-4	3	x	0	x	x
Cc1ccc(NC2=C(N3CCOCC3)C(=O)c3ccccc3C2=O)cc1	-2	1	10*	66	5	30*	-1
CCOC(=O)/C=C/C(=O)Nc1ccc(S(=O)(=O)Nc2c(C)cc(C)cc2C)cc1	44	-4	9.6*	-6	-12	3	5
Cc1ccc(Nc2ncnc3c2nnn3Cc2ccccc2)cc1	20	1	2	1	-1	x	x
CN1CCN(C(c2cccc(Cl)c2)c2ccccc2Cl)CC1 (stereo not given)	-2	5	-1	0	11	x	x
CCCc1c(C(=O)Nc2ccc(C(F)(F)F)cc2)cnn1-c1ccccc1	26	1	3	19	-4	x	x
O=C(Nc1ccc(OC(F)(F)F)cc1)N1CCN(c2ccnc3cc(Cl)ccc23)CC1	64	2	10*	68	65*	5	5
CCN(CC)c1ccc(CN2CCC(C(=O)NCc3ccc(C)cc3)CC2)cc1	-15	-4	0	0	-8	x	x
CCOc1cc(/C=C(\C#N)C(=O)Nc2cccc(C(=O)O)c2)ccc1OCc1ccccc1Cl	5	1	3	8	35	x	x
Cc1ccc(C)c(N2CCN(C(=O)Cc3ccc(-n4c(=O)[nH]c5ccsc5c4=O)cc3)CC2)c1	25	-4	13*	11	17	-4	-4
CC(=O)NC(c1cc(F)c2cccnc2c1O)C1CC1 (stereo not given)	1	-2	-2	14	x	x	x
CCCCCC(=O)N/N=C/c1ccc([N+](=O)[O-])o1	-19	3	3	44	4	x	x
CCOc1cc(-c2cc(-c3ccc(C)cc3)nc(N)c2C#N)ccc1O	6	1	9.7*	7	15	0	3
CN1c2ccccc2C(C)(C)[C@]12C=Cc1cc(O)ccc1O2	-11	-1	4	47	7	x	x
O=C1CCC(C(=O)N2CCCC(N3CCN(c4cccc(C(F)(F)F)c4)CC3)C2)=NN1 (stereo not given)	10	2	-1	0	4	x	x

Screening data as filed in PubChem BioAssay.
